# In PubChem BioAssay (NCI):
# Several values for one entry are separate records, joined by “and”; a condition that tells them apart may be missing. Equal values may be shown once. This is part of a sample that, as a whole, favours compounds with a hit. Of some 83,000 tested, about 20% had one in any assay.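 Testing used 96-well plates and a 48-hour single-concentration exposure. Example: -40 means 40% of the starting cells died.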 Activity calls are given as the source filed them. Rule for the calls: active = growth percent below 10; inactive = the rest.
# System: MDA-MB-468 breast
# Assay: NCI-60 one-dose screen, 48 h (100 = growth as untreated, 0 = no growth, -100 = all killed)
# Details: 10 µM unless noted
row,Structure (SMILES),growth
1,CC1(C)C(=O)/C(=C\c2ccco2)C[C@]2(C)[C@H]3CC[C@@H]4[C@@H](C(=O)/C=C/c5ccco5)CC[C@@]4(C)[C@]3(C)CC[C@@H]12,-1.49% (active)
2,Cc1cc(N/N=C/c2nc(-c3ccc(Br)cc3)oc2C)c2cc(Br)ccc2n1,-5.21% (active)
3,COc1ccccc1S(=O)(=O)Nc1ccc2c3c(cc(-c4cnn(C5CC5)c4)nc13)C(=O)N2C,50.9% (inactive)
4,CC(=O)O[C@@H]1/C=C/C(=O)N[C@@H](C)CCC/C=C/[C@@H]2CCC[C@H]21,101% (inactive)
5,O=C(Nc1ccc(Cl)c(C(F)(F)F)c1)Nc1ccc2oc(=O)ccc2c1,24.8% (inactive)
6,N#Cc1cnn2c(-c3ccc(Cl)cc3)nc(NC3CC3)nc12,97% (inactive)
7,CNCCNc1nc2ccccc2c2c(=O)c3cc(F)ccc3oc12,59.1% (inactive)
8,O=C(Cn1cc(COc2ncnc3c2cnn3-c2ccccc2)nn1)Nc1ccccn1,97.7% (inactive)
9,Cc1ccc(/C=C/c2nn3c(-c4ccco4)nnc3s2)cc1,116% (inactive)
10,CC(=O)/C(=C/c1ccc(-c2ccccc2)cc1)C(=O)c1ccccc1,92.2% (inactive)
11,C[PH+](c1nc2ccccc2nc1[PH+](C)C(C)(C)C)C(C)(C)C.C[PH+](c1nc2ccccc2nc1[PH+](C)C(C)(C)C)C(C)(C)C.[Au+].[Cl-] (stereo not given),-80.7% (active)
12,COc1cc(C(=O)N(C(C)C)C2CCCCC2)cc(OC)c1OC,89.8% (inactive)
13,CCN(CC)CCOC(=O)Nc1ccccc1Cl,104% (inactive)
14,O=C(COc1ccc(/C=C2\SC(=O)NC2=O)cc1)Nc1ccc(C(=O)/C=C/c2cc3ccccc3nc2Cl)cc1,20.6% (inactive)
15,O=Cc1c(OCc2cnnn2CC(=O)Nc2ccc(Cl)cc2)ccc2ccccc12,104% (inactive)
16,O=C(/C=C/c1ccccc1)Oc1ccc(/C=C/c2cc(OC(=O)/C=C/c3ccccc3)cc(OC(=O)/C=C/c3ccccc3)c2)cc1,99.4% (inactive)
17,CCOC(=O)C(Cc1ccccc1)n1c(O)c(C=Nc2ccc(C(=O)OCCN(CC)CC)cc2)sc1=O (stereo not given),82.6% (inactive)
18,O=c1sn(-c2cccc3ccccc23)c(=O)n1Cc1ccccc1,106% (inactive)
19,CCSC1=NC2C(N(CC)C(=O)N2CC)N1/N=C/C=C/c1ccccc1[N+](=O)[O-] (stereo not given),-0.585% (active)
20,COc1cc(CNS(=O)(=O)c2ccc(C)cc2)ccc1OCc1cn(-c2ccc(F)cc2)nn1,62.3% (inactive)

row,Structure (SMILES),growth
1,Cc1nc(-c2ccccc2)cc2c(O)c(C(=O)NN)[nH]c(=O)c12,116% (inactive)
2,CCC(O)C(C)(C)C (stereo not given),115% (inactive)
3,O=C1OCC2=C1C(c1cccc(C(F)(F)F)c1)c1cc3c(cc1N2CCO)OCO3 (stereo not given),-5.36% (active)
4,CN1CCc2cccc3c2C1Cc1ccc(O)c(O)c1-3 (stereo not given),0.652% (active)
5,Fc1ccc2c(c1)c(-c1nc(-c3c[nH]c4ncccc34)cs1)cn2CCCN1CCOCC1,18.3% (inactive)
6,Cc1[nH]c(C(=O)Nc2ccc(C(N)=O)cc2OC(C)C)c(Cl)c1Cl,68.4% (inactive)
7,O=C(NCCNc1nccc(-c2c(-c3cccc(O)c3)nc3sccn23)n1)c1ccccc1O,52% (inactive)
8,COc1ccc(/C=C/c2n[nH]c3ccc(N4CCOC4=O)cc23)cc1,-0.999% (active)
9,O=S(=O)(NCCCNc1nccc(-c2[nH]c(-c3ccccc3)nc2-c2ccc(F)c(O)c2)n1)c1ccc(C(F)(F)F)cc1,-8.61% (active)
10,Cc1ccc(Nc2c(C(N)=O)cnc3ccc(S(=O)(=O)Nc4cc(C)on4)cc23)cc1,92.4% (inactive)
11,C[C@]12CC[C@@H]3c4ccc(O)c([N+](=O)[O-])c4CC[C@H]3[C@@H]1CC[C@@H]2NS(=O)(=O)c1cccc(Br)c1,39.8% (inactive)
12,CS(=O)/C(C#N)=C\C=C\c1cccc(Cl)c1 (stereo not given),3.26% (active)
13,CCN(CC)c1cc2oc3cc(N)cc(=N)c-3nc2cc1C,38.3% (inactive)
14,CCOC(=O)C(C)(c1ccccc1)c1ccccc1,109% (inactive)
15,O=C(Nc1cc(F)cc2cccnc12)c1cnc(N2CCOCC2)cn1,18.5% (inactive)
16,CCCCCC/C=N/Nc1ccc([N+](=O)[O-])cn1,108% (inactive)
17,O=C1c2cc(Cl)ccc2-c2c(O)cc(Cl)cc21,48.6% (inactive)
18,COc1cc2c3c(n(CCCN4CCCCC4)c(=O)c2cc1OC)-c1cc2c(cc1C3=O)OCO2,-84% (active)
19,O=C(O)C1C2CC3C(OC(=O)C31)C2Br (stereo not given),93.2% (inactive) and 72.3% (inactive)
20,COc1cc(-c2cc(=O)oc3cc(O)ccc23)c(OC)c2c1OCO2,67.7% (inactive)
